PubChem BioAssay AID651640 (Broad Institute, 2012)
Values joined by “and” are separate entries in the source; they are usually repeats but may differ in a detail not shown here. Identical values can stand only once. Screen size: about 350,000 compounds; about 6,000 (1.7%) were called active. Inconclusive results (about 5%) are left out. Cut-off read from the data, not from the text of the source: active = CPE inhibition above about 20% (passing the limit was not always enough); inconclusive = no clear call, values can overlap the other calls; tested in BHK-21 cells. What follows is part of a selection rich in actives, with near analogues and random picks from the rest. Some structures have more than one record in an assay (separate samples or runs), and their calls can disagree.

Assay: inhibitors of DENV2 cytopathic effect, primary screen, cell-based, plate reader, single concentration (AID 651640);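 note: 0% = median of neutral control wells and 100% = median of positive control wells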
Conditions: DENV2-infected cells, cytopathic effect rescue, at 9.99 µM, stronger effect = higher value
In the case of `CCCC#Cc1ccc([C@@H]2[C@@H](C#N)N(C(=O)C3CCCC3)[C@@H]2CO)cc1`, the CPE inhibition is reported as -5.75% (inactive). In the case of `C[C@@H]1CN([C@@H](C)CO)C(=O)c2cc(NC(=O)Nc3ccc(C(F)(F)F)cc3)ccc2O[C@@H](C)CCCCO[C@@H]1CN(C)C(=O)Nc1cccc2ccccc12`, the CPE inhibition is reported as -5.51% (inactive). With `COc1ccc2c3c(n(C)c2c1)[C@H](CO)N(C(=O)CC1CC1)CC31CCN(Cc2nccs2)CC1` the CPE inhibition was -5.74% (inactive). With `CCNC(=O)Nc1ccc2c(c1)C(=O)N(C)[C@@H]1CC[C@@H](CC(=O)NCCOC)O[C@@H]1CO2` the CPE inhibition was -6.67% (inactive). With `O=C(C[C@@H]1C[C@@H]2c3cc(NC(=O)CC4CC4)ccc3O[C@@H]2[C@@H](CO)O1)NCCN1CCCCC1` the CPE inhibition was 1.09% (inactive). In the case of `O=S(=O)(c1ccccc1)N1CC[C@@H]2[C@H]1c1cc(C#Cc3cccc(F)c3)ccc1N[C@@H]2CO`, the CPE inhibition is reported as -8.72% (inactive). In the case of `CO[C@@H]1CN(C)C(=O)c2cc(NC(C)=O)ccc2OC[C@@H](C)N(C(=O)NC2CCCCC2)C[C@H]1C`, the CPE inhibition is reported as -11% (inactive). With `CCCC(=O)Nc1ccc2c(c1)OC[C@H](C)N(C(=O)C1CCCC1)C[C@@H](C)[C@H](OC)CN(C)C2=O` the CPE inhibition was -8.69% (inactive). For `O=C(O)c1ccc(N/N=C/c2cn(-c3ccccc3)nc2-c2cccs2)cc1`, the CPE inhibition was -1.67% (inactive). In the case of `N#C[C@@H]1[C@H](c2ccccc2-c2ccc(F)cc2)[C@@H](CO)N1c1ncc(-c2ccccc2)s1`, the CPE inhibition is reported as 0.494% (inactive). With `Cc1noc(C)c1NC(=O)N(C)C[C@H]1Oc2ccc(NS(=O)(=O)c3ccc(Cl)cc3)cc2CC(=O)N([C@H](C)CO)C[C@@H]1C` the CPE inhibition was -8.56% (inactive). In the case of `CCN(CC(=O)NCc1cccs1)C(=O)c1cccc(S(=O)(=O)Nc2ccccc2OC)c1`, the CPE inhibition is reported as 0.937% (inactive). In the case of `O=S(=O)(c1ccccc1)N1CCCCN2[C@@H](CO)[C@H](c3ccc(C#Cc4cccnc4)cc3)[C@@H]2C1`, the CPE inhibition is reported as 17.6% (inactive). In the case of `CCCCCCN1CCN(C2CN(Cc3cn(Cc4ccc(F)cc4)nn3)S(=O)(=O)C2)CC1` (stereo not drawn), the CPE inhibition is reported as -0.218% (inactive). With `C[C@@H]1CCCCO[C@@H](CN(C)S(=O)(=O)c2cn(C)cn2)[C@H](C)CN([C@@H](C)CO)C(=O)c2cc(NC(=O)Nc3ccccc3)ccc2O1` the CPE inhibition was -1.09% (inactive). With `O=C(OCc1ccccc1)N1CCC2CC1c1ccc(-c3ccc4c(c3)OCO4)cc12` (stereo not drawn) the CPE inhibition was 59.5% (active). With `CCC(CO)Oc1cc(NCc2ccccc2)c2ncn(C3CCCC3)c2c1` (stereo not drawn) the CPE inhibition was 64.4% (active). For `C[C@H]1COC(=O)[C@H](CC(=O)OC(C)(C)C)C/C=C\C[C@@H](CC(=O)N[C@H](CO)Cc2ccccc2)C(=O)N1`, the CPE inhibition was 15.2% (inactive). In the case of `COc1ccccc1CN1[C@@H]2CNC[C@H]1C2c1ccc(-c2cccc(C#N)c2)cc1` (stereo partly drawn), the CPE inhibition is reported as 9% (inactive) and 53.2% (active). For `CC1(C)CN(CCc2ccccc2)C(=O)[C@H]1CC(=O)Nc1ccc(Br)cc1`, the CPE inhibition was 0.989% (inactive). In the case of `CC(C)CC#Cc1ccc2c(c1)O[C@H](CN(C)C(=O)CC1CC1)[C@@H](C)CN([C@@H](C)CO)S2(=O)=O`, the CPE inhibition is reported as 0.266% (inactive). In the case of `CN1c2ccc(-c3cccc(C#N)c3)cc2[C@@H]2[C@@H](CCN2C(=O)C2CCC2)[C@@H]1CO`, the CPE inhibition is reported as -11% (inactive). With `CN(C)c1ccc2c(c1)[C@H]1C[C@H](CC(=O)O)O[C@H](CO)[C@H]1O2` the CPE inhibition was 0.102% (inactive). With `CCC(=O)N(C)C[C@H]1Oc2ncc(C#Cc3cccnc3)cc2C(=O)N([C@H](C)CO)C[C@H]1C` the CPE inhibition was 4.92% (inactive). For `C[C@@H]1CN([C@@H](C)CO)C(=O)c2cc(NC(=O)Cc3ccccc3)ccc2O[C@@H]1CN(C)Cc1ccc(Oc2ccccc2)cc1`, the CPE inhibition was -2.18% (inactive). For `CCOc1ccc(/C=C/C(=O)N(CC)CC(=O)NCc2cccs2)cc1OC`, the CPE inhibition was 67.5% (active). For `C[C@H]1CCCCO[C@H](CN(C)C(=O)CCC(F)(F)F)[C@@H](C)CN([C@@H](C)CO)C(=O)c2cc(NC(=O)Nc3ccc4c(c3)OCO4)ccc2O1`, the CPE inhibition was -12.5% (inactive). In the case of `Cc1noc(C)c1S(=O)(=O)Nc1ccc2c(c1)C(=O)N([C@@H](C)CO)C[C@H](C)[C@H](CN(C)CC1CCCCC1)OCCCC[C@H](C)O2`, the CPE inhibition is reported as -11.5% (inactive). With `COc1ccc(NC(=O)Nc2ccc3c(c2)C(=O)N([C@@H](C)CO)C[C@H](C)[C@@H](CN(C)Cc2ccc4c(c2)OCO4)O3)cc1` the CPE inhibition was 31.5% (active). For `C[C@@H]1CCCCO[C@@H](CN(C)C(=O)Cc2ccccc2)[C@H](C)CN([C@@H](C)CO)C(=O)c2cc(NC(=O)Nc3ccc4c(c3)OCO4)ccc2O1`, the CPE inhibition was -20.6% (inactive). For `COc1ccccc1S(=O)(=O)N1CC[C@@H]2[C@H](CO)Nc3ccc(-c4ccccc4F)cc3[C@@H]21`, the CPE inhibition was -1.18% (inactive). In the case of `Cc1noc(C)c1S(=O)(=O)N(C)C[C@@H]1OCc2ccccc2-c2ccccc2C(=O)N([C@@H](C)CO)C[C@H]1C`, the CPE inhibition is reported as 4.05% (inactive). With `Cc1noc(C)c1CCC(=O)N1CCCC(CO)(Cc2ccccc2)C1` (stereo not drawn) the CPE inhibition was 7.18% (inactive). In the case of `O=C(NC[C@@H]1[C@@H](c2ccccc2)[C@H](CO)N1C(=O)Cc1cccnc1)C1CC1`, the CPE inhibition is reported as -4.58% (inactive). For `O=C(C[C@H]1CC[C@@H]2[C@H](COC[C@H](O)CN2S(=O)(=O)c2ccc(Cl)cc2)O1)N[C@@H]1CCN(Cc2ccccc2)C1`, the CPE inhibition was -1.97% (inactive). With `C[C@H](CO)N1C[C@H](C)[C@@H](CN(C)S(=O)(=O)c2cccs2)OCCCC[C@H](C)Oc2ccc(NS(=O)(=O)c3ccccc3)cc2C1=O` the CPE inhibition was -5.76% (inactive). In the case of `Cc1cnc(CN(C)C(=O)CC2C(=O)NCCN2Cc2cccc(F)c2F)[nH]1` (stereo not drawn), the CPE inhibition is reported as 20.8% (active). For `CCC(=O)Nc1ccc2c(c1)C(=O)N(C)[C@@H]1CC[C@H](CC(=O)NCCc3ccncc3)O[C@@H]1CO2`, the CPE inhibition was -5.57% (inactive). In the case of `COc1ccc(OC)c(Cc2nnc(CCC(=O)NC3CCCC3)o2)c1`, the CPE inhibition is reported as -7.33% (inactive). With `CC=Cc1ccc2n(c1=O)C[C@@H]1[C@@H](CO)[C@H](C(=O)N3CCCCC3)[C@H]2N1C(=O)C1CCC1` (mixture of isomers) the CPE inhibition was 1.43% (inactive). In the case of `CN(C)CC(=O)N[C@@H]1CC[C@H](CCn2cc(C3CCCC3)nn2)O[C@H]1CO`, the CPE inhibition is reported as 77.7% (active). For `COC(=O)[C@H]1C[C@H](OC(=O)NCc2ccccc2)[C@@]2(O)CN(S(=O)(=O)c3ccc(C)cc3)CC2[C@H]1C(=O)OC` (stereo partly drawn), the CPE inhibition was 11.6% (inactive). With `COc1ccc(S(=O)(=O)N(C)C[C@@H]2Oc3ccc(NC(=O)Nc4c(C)noc4C)cc3C(=O)N([C@H](C)CO)C[C@@H]2C)cc1` the CPE inhibition was -4.21% (inactive) and 6.91% (inactive). In the case of `CO[C@H]1CN(C)C(=O)c2cc(NS(=O)(=O)c3ccccc3)ccc2OC[C@H](C)NC[C@@H]1C`, the CPE inhibition is reported as 27.3% (active). For `COc1cccc(-c2ccc3n(c2=O)C[C@@H]2[C@@H](CO)[C@H](C(=O)NC4CCC4)[C@H]3N2C)c1`, the CPE inhibition was -5.73% (inactive). For `COc1ccc2c3c([nH]c2c1)[C@H](CO)N(Cc1nccs1)CC31CCN(Cc2ccncc2)CC1`, the CPE inhibition was 6.23% (inactive). With `O=C(COc1ccccc1)Nc1ccc(N2CCN(C(=O)c3cccs3)CC2)cc1` the CPE inhibition was 21.9% (active). In the case of `C/C=C/c1ccc2c(c1)O[C@H](CN(C)C(C)=O)[C@H](C)CN([C@H](C)CO)S2(=O)=O`, the CPE inhibition is reported as -7.9% (inactive). In the case of `C[C@@H]1CCCCO[C@@H](CN(C)C(=O)NC2CCCCC2)[C@@H](C)CN([C@@H](C)CO)C(=O)c2cc(NC(=O)C3CCCCC3)ccc2O1`, the CPE inhibition is reported as -1.85% (inactive). With `Cc1ccc(O)c(CCc2ccccc2)n1` the CPE inhibition was 1.33% (inactive). In the case of `CN(C)CC(=O)N[C@H]1CC[C@H](CCNC(=O)C2CCCCC2)O[C@H]1CO`, the CPE inhibition is reported as -1.04% (inactive). With `C[C@@H]1CCCCO[C@H](CN(C)Cc2ccc3c(c2)OCO3)[C@H](C)CN([C@@H](C)CO)C(=O)c2cc(NS(=O)(=O)c3cccs3)ccc2O1` the CPE inhibition was -2.06% (inactive) and 0.641% (inactive). With `CN1C(=O)c2cc(NC(=O)C3CCOCC3)ccc2OC[C@H]2O[C@@H](CC(=O)NCC3CCCCC3)CC[C@@H]21` the CPE inhibition was 1.63% (inactive). For `O=C(CC1CC1)N1[C@H](CO)[C@@H]2c3ccccc3N(S(=O)(=O)c3ccc(F)cc3)C[C@@H]21`, the CPE inhibition was -3.84% (inactive). For `COc1ccc(NC(=O)Nc2ccc3c(c2)C(=O)N([C@@H](C)CO)C[C@@H](C)[C@H](CN(C)C(=O)NC(C)C)OCCCC[C@H](C)O3)cc1`, the CPE inhibition was 3.37% (inactive). With `N[C@@H]1CC[C@H](CCn2cc(C3CC3)nn2)O[C@@H]1CO` the CPE inhibition was -2.16% (inactive). With `C[C@@H]1CN([C@@H](C)CO)C(=O)c2cccc(NC(=O)CCCCCC(=O)Nc3ccccc3N)c2O[C@H]1CN(C)C(=O)Nc1ccccc1` the CPE inhibition was 4.08% (inactive). In the case of `Cc1ccc(S(=O)(=O)Nc2ccc3c(c2)C(=O)N([C@@H](C)CO)C[C@@H](C)[C@H](CN(C)Cc2ccc4c(c2)OCO4)OCCCC[C@@H](C)O3)cc1`, the CPE inhibition is reported as -8.37% (inactive). For `C[C@@H]1CCCCO[C@@H](CN(C)C(=O)CCC(F)(F)F)[C@H](C)CN([C@@H](C)CO)C(=O)c2cc(NC(=O)CCCN(C)C)ccc2O1`, the CPE inhibition was 3.1% (inactive). For `O=C(C[C@H]1C[C@H]2c3cc(NC(=O)Nc4ccc(F)cc4)ccc3O[C@H]2[C@H](CO)O1)NCC1CC1`, the CPE inhibition was -5.03% (inactive). In the case of `CCC(C(=O)NC(C)(C)C)n1c(-c2ccccc2)nc2ccccc21` (stereo not drawn), the CPE inhibition is reported as -20.3% (inactive). With `COc1ccc(NC(=O)N(C)C[C@@H]2OCCCC[C@@H](C)Oc3ccc(NS(=O)(=O)c4ccc(Cl)cc4)cc3C(=O)N([C@H](C)CO)C[C@H]2C)cc1` the CPE inhibition was 37.6% (active). In the case of `Cc1ccc(-c2ccc(CN3C(C(C)C)C(=O)N(Cc4cn(CCC5OCCO5)nn4)CCS3(=O)=O)cc2)cc1` (stereo not drawn), the CPE inhibition is reported as 6.07% (inactive).
